Inconclusive results are not listed. Activity calls are given as the source filed them. The calls were made as follows, unless noted: active = hit-call score of the fitted dose curve at least 0.9, where 1 is the maximum; inconclusive = response in the unintended direction; inactive = score below 0.9.
Assays:
[1] = target: Cellular tumor antigen p53 (Homo sapiens) (UniProt P04637); assay: TOX21_p53_BLA_p2_ratio: Tox21 HCT-116 p53 Agonism Beta-lactamase Assay, Ratio, Phase 2 (AID 2283592)
How it was run: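 HCT-116 cells with p53-responsive beta-lactamase reporter, 4000 cells/well, preincubated 5 h, then compound in DMSO (217-fold dilution) for 16 h at 37C. CCF4-AM substrate 2 h at room temperature; 460/530 nm emission ratio fitted upward versus DMSO.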

[2] = TOX21_p53_BLA_p3_viability: Viability Assessment in the Tox21 HCT-116 p53 Agonism Beta-lactamase Assay, Phase 3 (AID 2283593)
How it was run: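 HCT116 cells, 4000/well, dosed 5 h after plating by pin transfer (217-fold dilution from DMSO stock) and incubated 16 h at 37C, 5% CO2. Viability read as ATP luminescence with CellTiter-Glo after 30 min at room temperature.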

[3] = target: Cellular tumor antigen p53 (Homo sapiens) (UniProt P04637); assay: TOX21_p53_BLA_p3_ratio: Tox21 HCT-116 p53 Agonism Beta-lactamase Assay, Ratio, Phase 3 (AID 2283596)
How it was run: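 HCT116 p53-bla cells (4000/well) given compound in DMSO (217-fold dilution) after 5 h, incubated 16 h at 37C. CCF4-AM substrate 2 h at room temperature; 460/530 nm emission ratio, gain fitted against DMSO.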

[4] = target: Cellular tumor antigen p53 (Homo sapiens) (UniProt P04637); assay: TOX21_p53_BLA_p5_ratio: Tox21 HCT-116 p53 Agonism Beta-lactamase Assay, Ratio, Phase 5 (AID 2283599)
How it was run: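 HCT-116 p53-bla cells (4000/well) plated 5 h, dosed with compound (217-fold DMSO dilution) for 16 h at 37 C; CCF4-AM substrate 2 h at room temperature. Activity is the 460/530 nm emission ratio (405 nm excitation), fitted in gain-of-signal direction versus DMSO.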

[5] = target: Cellular tumor antigen p53 (Homo sapiens) (UniProt P04637); assay: TOX21_p53_BLA_p4_ratio: Tox21 HCT-116 p53 Agonism Beta-lactamase Assay, Ratio, Phase 4 (AID 2283601)
How it was run: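 HCT-116 p53 beta-lactamase reporter cells (4000/well) preincubated 5 h, then compound (217-fold dilution of DMSO stock) for 16 h at 37C. CCF4-AM substrate added 2 h at room temperature; 460/530 nm emission ratio fitted upward versus DMSO.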

[6] = TOX21_p53_BLA_p4_viability: Viability Assessment in the Tox21 HCT-116 p53 Agonism Beta-lactamase Assay, Phase 4 (AID 2283597);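 also: hits lower the luminescence signal meaning cytotoxicity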
How it was run: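 HCT-116 p53-bla cells, 4000/well, dosed after 5 h attachment and incubated 16 h at 37 °C, 5% CO2. Viability from CellTiter-Glo ATP luminescence after 30 min at room temperature, taken after the beta-lactamase read; loss of signal indicates cytotoxicity.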

[7] = TOX21_p53_BLA_p5_viability: Viability Assessment in the Tox21 HCT-116 p53 Agonism Beta-lactamase Assay, Phase 5 (AID 2283600)
How it was run: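 HCT-116 p53 beta-lactamase reporter cells, 4000/well, were exposed to compound (pin transfer, 217-fold dilution) for 16 hours at 37C. Cellular ATP was read by CellTiter-Glo luminescence after 30 min at room temperature.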

PGR (gene 5241) [8] = target: PGR (gene 5241) (UniProt P06401); assay: TOX21_PR_BLA_Followup_Antagonist_ratio: Tox21 HEK293 Progesterone Receptor (PR) Antagonism Beta-lactamase Follow-Up Assay, Ratio (AID 2283934)
How it was run: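 PR-UAS-bla HEK293T cells, 3,000/well in 2% charcoal-stripped FBS, given compound plus 1nM R5020 agonist for 16 hr at 37C. Beta-lactamase FRET substrate 2 hours, ratio cleaved/uncleaved fluorescence; viability by CellTiter-Glo in same wells.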

[9] = TOX21_PR_BLA_Followup_Agonist_viability: Viability Assessment in the Tox21 HEK293 Progesterone Receptor (PR) Agonism Beta-lactamase Follow-Up Assay (AID 2283935);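 also: signal loss means lower viability so actives are cytotoxic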
How it was run: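 PR-UAS-bla HEK293T cells in 2% charcoal-stripped FBS medium, plated 6 hr before compound addition, exposed 16 hr at 37C. Viability read by CellTiter-Glo ATP luminescence after 30 min at room temperature, in the same wells as the beta-lactamase readout.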

[10] = TOX21_PR_BLA_Followup_Antagonist_viability: Viability Assessment in the Tox21 HEK293 Progesterone Receptor (PR) Antagonism Beta-lactamase Follow-Up Assay (AID 2283936);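 also: hits lower the luminescence signal meaning cytotoxicity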
How it was run: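 PR-UAS-bla HEK293T cells (3,000/well, 2% charcoal-stripped FBS) given compound plus R5020 agonist, 16 h at 37C. CellTiter-Glo added after bla read, 30 min at room temperature; luminescence loss indicates cytotoxicity.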

PGR (gene 5241) [11] = target: PGR (gene 5241) (UniProt P06401); assay: TOX21_PR_LUC_Followup_Antagonist: Tox21 HEK293 Progesterone Receptor (PR) Antagonism Luciferase Follow-Up Assay (AID 2283938);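 also: curve fitted upward as signal gain over DMSO baseline despite antagonist label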
How it was run: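 HEK293-PR-A-luc cells, 3,000/well, preincubated 5 h at 37C before compound addition in DMSO; 16 h compound exposure at 37C. ONE-Glo luciferase luminescence read after 30 min at room temperature, fitted relative to DMSO baseline.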

[12] = TOX21_PR_LUC_Followup_Agonist_viability: Viability Assessment in the Tox21 HEK293 Progesterone Receptor (PR) Agonism Luciferase Follow-Up Assay (AID 2283941);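 also: loss of signal means cytotoxicity so actives lower viability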
How it was run: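 HEK293-PR-A-luc cells, kept in 10% charcoal-stripped FBS medium, were treated with compounds for 16 h at 37C. Viability read as cellular ATP by luciferase-coupled luminescence; loss of signal indicates cytotoxicity.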

[13] = CCTE_Harrill_HTTr_Viability_MCF7: CCTE's 6-hour Cell Viability Assessment for the High-Throughput Transcriptomics (HTTr) Platform, in MCF-7 cells cultured in DMEM + 10% fetal bovine serum, Harrill Lab (AID 2284010; active = hit-call score of the fitted dose curve at least 0.9, where 1 is the maximum; inactive = score below 0.9)
How it was run: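 MCF-7 cells in DMEM + 10% FBS, 384-well, exposed 6 h to an eight-point dilution series. Membrane integrity scored by high-content imaging of propidium iodide exclusion; bidirectional fit versus DMSO.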

[14] = CCTE_Harrill_HTTr_Apoptosis_MCF7: CCTE's 6-hour Apoptosis Assessment for the High-Throughput Transcriptomics (HTTr) Platform, in MCF-7 cells cultured in DMEM + 10% fetal bovine serum, Harrill Lab (AID 2284011; active = hit-call score of the fitted dose curve at least 0.9, where 1 is the maximum; inactive = score below 0.9)
How it was run: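 MCF-7 cells in DMEM + 10% FBS exposed 6 h to chemicals over an eight-point dilution series. Caspase-3/7 activation imaged by high-content CellEvent Green staining; fitted bidirectionally versus DMSO.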

[15] = CCTE_Harrill_HTTr_CellCount_MCF7: CCTE's Cell Proliferation Assessment for the High-Throughput Transcriptomics (HTTr) Platform, Harrill Lab (AID 2284012);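 also: intended direction is loss of nuclei count meaning fewer cells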
How it was run: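 MCF7 cells exposed 6 hours to an eight-point dilution series; Hoechst-stained nuclei counted by high-content imaging. Bidirectional curve fitting against DMSO baseline.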

[16] = TOX21_PR_LUC_Followup_Antagonist_viability: Viability Assessment in the Tox21 HEK293 Progesterone Receptor (PR) Antagonism Luciferase Follow-Up Assay (AID 2283940)
How it was run: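 HEK293-PR-A-luc cells kept in charcoal-stripped FBS medium were plated 5 h before compound addition, then exposed 16 h at 37C; viability read as cellular ATP by luciferase luminescence, loss of signal indicating cytotoxicity.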

[17] = target: Thyroid hormone receptor alpha (Rattus norvegicus) + Thyroid hormone receptor beta (Rattus norvegicus) (UniProt P18113+P63059); assay: TOX21_TR_LUC_GH3_Antagonist_Followup: Tox21 GH3 Thyroid Hormone Receptor Antagonism Luciferase Follow-Up Assay (AID 2283942)
How it was run: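 Antagonist mode: GH3 cells seeded 1,500/well, compounds at 15 concentrations (92 uM to 5nM final) plus T3 at 1.0 nM final, 24 h at 37C. Luciferase read with ONE-Glo after 30 min at room temperature.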

THRB (gene 7068) = THRB (gene 7068) (UniProt P10828); assay: TOX21_TRB_COA_Antagonist_Followup_ratio: Tox21 Thyroid Hormone Receptor beta Antagonism through Coactivator Recruitment Follow-Up Assay, Ratio (AID 2283967)
How it was run: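 Cell-free TR-FRET: GST-TRb LBD (5.0 nM) with fluorescein-SRC-2 peptide (200 nM) and Tb anti-GST antibody (2 nM), 0.10% BSA. 520:495 nm emission ratio normalized to DMSO (0%) and T3 (100%).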

[18] = TOX21_TR_RXR_BLA_Antagonist_Followup_viability: Viability Assessment in the Tox21 Thyroid Hormone Receptor beta Retinoid X Receptor alpha (RXRa) Antagonism Beta-lactamase (BLA) Follow-Up Assay (AID 2283979)
How it was run: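 RXRa-bla HEK293T cells (2,500/well, phenol red-free DMEM, 2% charcoal-stripped FBS) were attached 5 h, then exposed to compounds at 11 concentrations in triplicate for 16 h at 37C. Viability measured by CellTiter-Glo ATP luminescence, bidirectional fitting versus DMSO.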

PGR (gene 5241), sequence (P06401 whole entry, looked up): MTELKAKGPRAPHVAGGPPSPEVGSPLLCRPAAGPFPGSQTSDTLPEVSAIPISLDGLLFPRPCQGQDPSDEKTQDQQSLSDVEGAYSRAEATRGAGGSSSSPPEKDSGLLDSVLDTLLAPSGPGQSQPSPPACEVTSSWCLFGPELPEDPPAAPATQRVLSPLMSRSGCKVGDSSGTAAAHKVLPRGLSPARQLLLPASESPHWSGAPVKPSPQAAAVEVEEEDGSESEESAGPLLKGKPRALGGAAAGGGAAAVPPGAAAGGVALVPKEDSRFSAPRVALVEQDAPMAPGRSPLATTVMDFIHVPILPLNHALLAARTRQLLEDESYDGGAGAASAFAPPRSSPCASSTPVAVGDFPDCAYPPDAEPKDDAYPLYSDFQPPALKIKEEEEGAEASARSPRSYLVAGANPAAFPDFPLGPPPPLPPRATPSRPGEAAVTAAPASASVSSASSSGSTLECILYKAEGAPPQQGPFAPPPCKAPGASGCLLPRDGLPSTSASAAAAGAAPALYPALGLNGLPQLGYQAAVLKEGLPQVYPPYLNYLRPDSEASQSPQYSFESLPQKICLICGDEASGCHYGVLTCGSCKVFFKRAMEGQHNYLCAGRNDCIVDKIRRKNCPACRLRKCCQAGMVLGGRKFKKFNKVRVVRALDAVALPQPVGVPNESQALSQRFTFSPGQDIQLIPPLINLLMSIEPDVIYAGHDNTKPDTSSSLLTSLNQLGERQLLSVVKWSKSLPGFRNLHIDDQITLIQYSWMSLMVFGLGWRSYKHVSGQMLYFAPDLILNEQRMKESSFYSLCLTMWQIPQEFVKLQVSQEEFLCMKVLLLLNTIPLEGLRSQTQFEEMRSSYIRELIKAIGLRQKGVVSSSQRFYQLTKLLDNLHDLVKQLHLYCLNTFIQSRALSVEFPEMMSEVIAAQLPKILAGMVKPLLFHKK
Cellular tumor antigen p53 (Homo sapiens), sequence (P04637 whole entry, looked up): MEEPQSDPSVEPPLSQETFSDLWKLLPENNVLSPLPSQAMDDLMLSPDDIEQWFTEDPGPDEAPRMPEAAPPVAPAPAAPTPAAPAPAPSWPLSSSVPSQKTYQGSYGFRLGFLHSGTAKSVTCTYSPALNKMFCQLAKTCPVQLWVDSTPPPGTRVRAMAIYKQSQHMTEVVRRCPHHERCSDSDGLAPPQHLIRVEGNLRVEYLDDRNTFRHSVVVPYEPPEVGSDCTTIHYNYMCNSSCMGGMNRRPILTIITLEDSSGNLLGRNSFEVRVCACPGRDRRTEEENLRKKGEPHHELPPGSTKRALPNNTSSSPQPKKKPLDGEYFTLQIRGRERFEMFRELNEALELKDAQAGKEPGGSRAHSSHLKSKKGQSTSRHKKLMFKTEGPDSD
THRB (gene 7068), sequence (P10828 whole entry, looked up, the tested form may be a part): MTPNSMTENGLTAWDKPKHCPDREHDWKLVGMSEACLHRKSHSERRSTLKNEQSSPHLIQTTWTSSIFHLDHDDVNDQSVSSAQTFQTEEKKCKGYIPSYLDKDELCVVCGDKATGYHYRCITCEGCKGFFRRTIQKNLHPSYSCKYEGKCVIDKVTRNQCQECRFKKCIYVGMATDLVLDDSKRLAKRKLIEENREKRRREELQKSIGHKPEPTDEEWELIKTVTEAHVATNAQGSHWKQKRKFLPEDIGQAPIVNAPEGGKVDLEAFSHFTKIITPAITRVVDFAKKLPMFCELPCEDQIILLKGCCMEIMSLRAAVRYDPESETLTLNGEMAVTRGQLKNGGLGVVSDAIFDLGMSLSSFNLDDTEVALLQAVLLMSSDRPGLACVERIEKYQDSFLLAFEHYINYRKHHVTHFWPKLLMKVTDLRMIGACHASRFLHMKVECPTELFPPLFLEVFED

O=CC(Br)(Br)Br
AC50 [1]: 82.7 µM (active)
outcome [2]: inactive
outcome [3]: inactive
AC50 [4]: 29.9 µM (active)
outcome [5]: inactive

CC(C)Br
outcome [1]: inactive
outcome [2]: inactive
outcome [6]: inactive

CCCCN(N=O)C(=N)N[N+](=O)[O-]
AC50 [1]: 57 µM (active)
outcome [2]: inactive
AC50 [3]: 56.4 µM (active)
AC50 [4]: 55.2 µM (active)
outcome [7]: inactive
AC50 [5]: 40.7 µM (active)

CCN(CCO)CCn1c(Cc2ccccc2)nc2c1c(=O)n(C)c(=O)n2C
outcome [1]: inactive
outcome [2]: inactive
outcome [6]: inactive
outcome [4]: inactive

Cc1ccc2ccccc2c1
outcome [1]: inactive
outcome [2]: inactive
outcome [3]: inactive
outcome [4]: inactive
outcome [5]: inactive

C=C[C@H]1CN2CC[C@H]1C[C@H]2[C@H](OC(=O)OCC)c1ccnc2ccc(OC)cc12
outcome [1]: inactive
outcome [2]: inactive
outcome [6]: inactive
outcome [4]: inactive
outcome [7]: inactive
outcome [5]: inactive

Cc1c(Cl)c(=O)oc2cc(OP(=O)(OCCCl)OCCCl)ccc12
outcome [1]: inactive
outcome [2]: inactive
outcome [3]: inactive
outcome [4]: inactive
outcome [7]: inactive
outcome [5]: inactive

O=C(O)CCCO
outcome [1]: inactive
outcome [2]: inactive
outcome [3]: inactive
outcome [6]: inactive
outcome [4]: inactive
outcome [5]: inactive

CN=CNc1ccc(C)cc1C
outcome [1]: inactive
outcome [2]: inactive
outcome [3]: inactive
outcome [7]: inactive
outcome [5]: inactive

COc1ccc(C(=O)N2CCCC2=O)cc1
outcome [1]: inactive
outcome [2]: inactive
outcome [6]: inactive
outcome [4]: inactive
outcome [7]: inactive

CC(C)(C)NCC(O)c1cc(Cl)c(N)c(Cl)c1 (configuration not stated)
outcome [1]: inactive
outcome [2]: inactive
outcome [3]: inactive
outcome [5]: inactive

C=CCCC#N
outcome [1]: inactive
outcome [2]: inactive
outcome [3]: inactive
outcome [6]: inactive
outcome [7]: inactive

CC(N)Cc1ccc2c(c1)OCO2 (configuration not stated)
outcome [1]: inactive
outcome [2]: inactive
outcome [3]: inactive
outcome [4]: inactive
outcome [7]: inactive
outcome [5]: inactive

C[C@]1(O)CC[C@H]2[C@@H]3CCC4=CC(=O)CC[C@]4(C)[C@@]3(F)[C@@H](O)C[C@@]21C
outcome (PGR (gene 5241) [8]): inactive
outcome [9]: inactive
outcome [10]: inactive
outcome (PGR (gene 5241) [11]): inactive
outcome [12]: inactive

CC(N)=S
outcome [13]: inactive
outcome [14]: inactive
outcome [15]: inactive

ClCOCCl
outcome [1]: inactive
outcome [3]: inactive
outcome [4]: inactive
outcome [7]: inactive

CC[C@H]1C[C@H]2[C@@H]3CCC4=CC(=O)CC[C@@H]4[C@H]3CC[C@]2(C)[C@H]1O
outcome [1]: inactive
outcome [3]: inactive
outcome [6]: inactive
outcome [7]: inactive
outcome [5]: inactive
outcome (PGR (gene 5241) [8]): inactive
outcome [9]: inactive
outcome [10]: inactive
outcome (PGR (gene 5241) [11]): inactive
outcome [16]: inactive
outcome [12]: inactive
outcome [17]: inactive
outcome (THRB (gene 7068)): inactive
outcome [18]: inactive

Source: PubChem BioAssay (EPA / NIEHS)
